Most compounds without a hit are left out; they make up all but 6.1% or so of the library.
ATXN viability = viability counter-screen for ATXN expression inhibitors | S2 cells (HEK-293 line with an ATXN2-luciferase reporter) viability, CellTiter-Fluor protease fluorescence, 24 h | Potency, µM (top dose mostly 56.7 µM), usual class: cytotoxic | actives 0.49% (n = 400,000) | AID 651635; also: nearly all actives have a fitted effect of over 40% in size
VP16 counter = Gal4-VP16 reporter inhibition counter-screen; AID 2546; Drosophila S2 Gal4-VP16 UAS-luciferase, luminescence, 20 h; actives 3.5% (n = 310,000); Potency, µM (doses to about 53.6 µM), for inactives: at the highest dose activity, negative = inhibition, usual class: inhibitors;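 also: Gal4-VP16 expression switched on by copper sulfate through the metallothionein promoter; % is scaled to controls: 0 for no effect and ±100 for the full control effect; nearly all actives have a fitted effect of over 50% in size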
TGFb SMAD3 inh = inhibitors of TGF-b signaling; HepG2 CAGA-GFP TGF-b/SMAD3 reporter, GFP fluorescence, 18 h; TGF-beta stimulated, 500 pg/mL final; Potency, µM (doses to about 46.1 µM), for inactives: top-dose activity, negative = inhibition, hits mostly inhibitors; actives 1.2% (n = 410,000); also: % is scaled to controls: 0 for no effect and ±100 for the full control effect; nearly all actives have a fitted effect of over 65% in size
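GFP signal (ex488/em500-530) from TGF-beta-stimulated HEPG2 CAGA-GFP cells, 500 pg/mL final, 18 h at 37 degrees C in DMEM plus 1% FBS, normalized to unstimulated and DMSO-stimulated controls.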
HepG2 tox = counter-screen for TGF-b inhibitors: cytotoxicity in HepG2 cells; HepG2 CAGA-GFP viability, ATP luminescence, 18 h; Potency, µM (top dose mostly 46.1 µM), inactives show at the highest dose activity change, negative = cytotoxicity, usual class: cytotoxic; actives 0.76% (n = 410,000); AID 588856
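HepG2 CAGA-GFP cells (1000/well, DMEM with 1% FBS) received compound, then TGF-beta at 500 pg/mL final, and were incubated 18 hours at 37 degrees C. Viability was read by CellTiter-Glo luminescence. Media-only wells were set as complete cell-killing and DMSO as no toxicity.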
ATXN2 expr inh = inhibitors of ATXN2 expression. HEK-293 ATXN2-luciferase reporter, luminescence, 24 h. Potency, µM (titrated, usually from 57 µM), for the others: top-dose activity change, negative = inhibition, most hits filed as inhibitors. actives 0.72% (n = 360,000). AID 1745845; also: % is scaled to controls: 0 for no effect and ±100 for the full control effect; nearly all actives have a fitted effect of over 55% in size
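qHTS (up to 57 uM final) was run with 24 h compound exposure of reporter cells at 37 °C. Each well was multiplexed: SteadyGlo luminescence measured ATXN2-luciferase expression after a fluorogenic Gly-Phe-AFC viability readout (25 uM final).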
RORgamma inh = ROR gamma (mouse) transcription inhibition; Potency, µM (titrated, usually from 53.6 µM), inactives show at the highest dose activity change, negative = inhibition, hits mostly inhibitors; AID 2551; P51450; actives 5.4% (n = 310,000); Drosophila S2 Gal4-RORgamma UAS-luciferase reporter, 20 h; also: % is scaled to controls: 0 for no effect and ±100 for the full control effect; nearly all actives have a fitted effect of over 60% in size
Target sequence (P51450 whole entry, looked up, the tested form may be a part): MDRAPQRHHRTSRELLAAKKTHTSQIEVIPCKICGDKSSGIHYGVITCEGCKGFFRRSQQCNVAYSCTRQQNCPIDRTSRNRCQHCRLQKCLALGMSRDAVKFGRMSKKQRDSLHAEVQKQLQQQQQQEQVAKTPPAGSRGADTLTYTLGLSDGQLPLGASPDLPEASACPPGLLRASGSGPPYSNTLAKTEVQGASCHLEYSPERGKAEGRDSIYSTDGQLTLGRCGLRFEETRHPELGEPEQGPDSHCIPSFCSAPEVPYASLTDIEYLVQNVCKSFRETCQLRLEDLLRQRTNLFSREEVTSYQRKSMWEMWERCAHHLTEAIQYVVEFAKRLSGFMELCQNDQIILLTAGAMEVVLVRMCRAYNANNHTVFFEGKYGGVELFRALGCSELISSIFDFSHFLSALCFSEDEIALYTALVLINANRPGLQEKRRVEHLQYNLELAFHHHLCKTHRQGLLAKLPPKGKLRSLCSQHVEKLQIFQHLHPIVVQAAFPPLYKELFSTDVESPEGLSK
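Read-out: Photinus luciferase luminescence; inhibitors lower reporter signal. Insect Schneider cells with Gal4-ROR gamma fusion under metallothionein promoter, UAS reporter; 700 uM final copper sulfate induction, 20 hr, ambient temperature.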
Starred values were filed as active, the others as inactive; i = inactive; ? = inconclusive; · = no result shown; [ ] = dose if it differs, or a comment. Calls follow the shape of the dose curve; as a rule, active = well fitted curve in the direction sought with a large enough effect; inconclusive = small, poorly fitted or top-dose-only effect, or another doubt; inactive = no such curve, though single readings can be large; an effect the other way counts as inactive or inconclusive. Potency is read from the fitted curve at half-maximal effect.

SMILES	ATXN viability	VP16 counter	TGFb SMAD3 inh	HepG2 tox	ATXN2 expr inh	RORgamma inh
CC1CC(C)(C)NC(=S)N1CCCC(=O)Nc1ccccc1F (centres undefined)	i	-12.1%	-0.5%	-4.9%	-4.9%	17.8µM*
S=c1[nH]nc(-c2cccnc2)n1/N=C/c1cccs1	i	-0.6%	7.8%	2.9%	-0.2%	?
Cc1ccc(SCCC(=O)N/N=C/c2ccccc2O)cc1	i	0.631µM*	3.2%	-37.2%	25.1µM*	0.631µM*
COCCn1c(=O)c(-c2ccccc2)nc2cnc(N3CCN(C)CC3)nc21	·	-4.6%	·	·	·	0.9%
CCN(CC)c1ccc(/C=C2\C(=O)c3ccc(C(=O)O)cc3C2=O)cc1	i	10µM*	-3.5%	0.9%	12.4%	11.2µM*
COc1cccc(Cc2nc3ccccc3nc2SCC(=O)NCc2ccc(C)cc2)c1	·	·	-0.2%	2.7%	·	·
CN1CCN(CC#CCn2c3ccccc3c3ccccc32)CC1	?	-7.9%	-27.0%	-36.4%	25.1µM*	-29.7%
O=C(Cc1ccccc1)N1CCNCC1	i	7.2%	-3.3%	0.9%	5.6%	14.5%
Cc1cccn2c(=O)c(C=O)c(Cl)nc12	?	?	15.8µM*	-68.9%	?	14.1µM*
C[N+](C)(C)CCC(=O)N1C/C(=C/c2ccccc2)C(=O)/C(=C\c2ccccc2)C1	·	·	7.94µM*	-99.8%	8.44µM*	·
CCn1c2ccc(C)cc2c2nnc(NN)nc21	i	-7.3%	14.1µM*	-29.6%	-18.9%	1.58µM*
NNC(=O)COc1ccc(-c2n[nH]c(C(F)(F)F)c2-c2ccc(Br)cc2)c(O)c1	i	?	?	-27.2%	-7.0%	?
Cc1ccccc1C(=O)Nc1c(C)nc2ccccn2c1=O	·	·	-2.9%	-11.8%	·	·
COc1ccc(O[C@H]2C=C[C@@H](c3ccccc3)O[C@H]2COC(=O)CC/C(C)=N\O[C@@H](C)c2cc(-c3c(C)cc(C)cc3C)no2)cc1	·	2.8%[10 µM]	·	·	·	13.7%[10 µM]
COC(=O)c1ccc(OCC2c3cc(OC)c(OC)cc3CCN2C(=O)Cc2ccc(OC)c(OC)c2)cc1 (centres undefined)	i	·	-9.3%	-20.3%	-3.1%	·
CC(C)OCCCNC1=C(Cl)C(=O)c2ccccc2C1=O	i	?	?	-30.5%	12.7%	-43.5%
O=C(C(=Cc1ccccc1)CN1CCCCC1)c1ccccc1	8.44µM*	·	?	-100.7%	?	·
Cc1ccc2ncc3c(-c4ccc(F)cc4)nn(-c4cccc(F)c4)c3c2c1	i	·	6.3%	-7.9%	-6.5%	·
Cc1ccc(C(=O)N/N=C\c2ccccc2[N+](=O)[O-])cn1	i	?	8.3%	-0.3%	24.6%	10µM*
CNc1cc(C(F)(F)F)nc(-c2ccccn2)n1	i	12.6µM*	-8.6%	-3.5%	7.3%	0.708µM*
C=CCN1C(=O)/C(=C/C=C2/N(CC)c3ccc(S(=O)(=O)N(C)C)cc3N2CC)SC1=S	0.891µM*	-3.9%	73.4%	-11.6%	·	?
O=c1c(Cl)cc(Cl)nn1-c1ccccc1	·	?	?	17.8µM*	?	14.1µM*
CCCCNc1nc(Oc2ccc(OCC)nn2)nc(N2CCOCC2)n1	i	·	8.0%	0.1%	36.4%	·
COC(=O)c1ccc(/C=N/NC(=O)C(=O)NCC2CCCO2)cc1 (centres undefined)	i	-0.1%	3.2%	3.2%	1.0%	26.6%
O=C(Nc1ccc(Cl)cc1)Nc1nnc(CSCc2ccccc2Cl)s1	i	-21.3%	?	5.8%	0.4%	17.0%
SMILES	ATXN viability	VP16 counter	TGFb SMAD3 inh	HepG2 tox	ATXN2 expr inh	RORgamma inh
Oc1ccccc1-c1cc(-c2ccco2)[nH]n1	i	?	-12.9%	-15.7%	104.2%	?
Cc1cc(Cl)nc2nc(Cl)ccc12	·	·	40.7%	11.4%	·	·
CN(CCCC(=O)Nc1ccncc1)S(=O)(=O)c1ccc(Cl)cc1	i	15.8µM*	-17.5%	-22.5%	-9.0%	25.0%
CC(C)(C)C(=O)Nc1ccc(/C=C/C(=O)c2ccco2)cc1	?	-9.8%	?	-14.8%	60.8%	10µM*
Cc1ccc(C(NC(=O)NCCCN2CCOCC2)=C(Cl)Cl)cc1F	i	?	?	-19.3%	-11.9%	?
CC(C)(C)C(=O)CSc1n[nH]c(-c2ccccc2)n1	·	·	-0.3%	-1.6%	·	·
CCN(CC)CCCNC1=C(Cl)C(=O)c2ccccc2C1=O	23.8µM*	?	4.47µM*	3.16µM*	?	7.94µM*
Cc1cc(C)cc(-n2c(N)c(C(=O)Nc3c(C)n(C)n(-c4ccccc4)c3=O)c3nc4ccccc4nc32)c1	i	?	-26.1%	-25.4%	-18.1%	37.7%
c1ccc2c(c1)CCN(c1nc(CN3CCOCC3)nc3sc4c(c13)CCCC4)C2	?	?	?	-20.2%	-21.8%	11.2µM*
Cc1nnc(SCC(=O)Nc2sccc2C(N)=O)n1Cc1ccccc1	i	-6.3%	3.9%	-8.0%	5.5%	4.47µM*
COc1cc(-c2coc3c(C(=O)NCc4ccc(OC)c(OC)c4)cccc23)ccc1O	15.8µM*	·	?	-58.9%	?	·
C=CCc1c(C)nc(-c2ccccc2)nc1Nc1ccccc1O	i	-10.4%	?	-28.9%	-1.2%	?
Cc1ccc2nc(N/N=C/c3ccco3)cc(C)c2c1	i	?	?	11.2µM*	-29.1%	6.31µM*
C[C@@H](C(=O)Nc1ccc2ccccc2c1)[C@H]1C[C@]1(C)[C@H](NC(=O)c1ccccc1)c1ccccc1	·	15.9%	·	·	·	?
Cc1ccsc1C1C=C(c2cccc(Br)c2)Nc2ncnn21 (centres undefined)	i	?	36.5%	-7.0%	-6.8%	7.94µM*
Cc1ccc(-n2nnnc2SCn2nnc3ccccc3c2=O)c(C)c1	i	7.08µM*	-4.2%	-20.6%	-14.3%	?
Cc1ccc(S(=O)(=O)N(C)C)cc1NC(=S)NC12CC3CC(CC(C3)C1)C2	i	5.62µM*	?	-24.8%	-17.4%	5.01µM*

Screening data (PubChem BioAssay)
